Screens: PubChem, National Center for Advancing Translational Sciences (NCATS)
In the library only some 4% were active in any assay of this set; here they are far more common.
GRP78 ERSR act – ER stress response induction in glioma | 420,000 tested, 0.02% active | Potency, µM, hits mostly activators | U87-MG GRP78 promoter luciferase reporter, 16 h; active = well fitted activation curve with a large enough effect; note: series mostly up to about 76 µM; nearly all actives have a fitted effect of over 35% in size
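ERSR induction read as luciferase luminescence (Bright-Glo, 10 min at room temperature) in stably transfected human U87-MG glioma cells exposed to compounds for 16 h, using GRP78 as sensor.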
D1 potentiator – potentiators of human D1 dopamine receptor; P21728; HEK293 TREx D1 cells, calcium flux, dopamine EC20 potentiation; potentiation, % at 10 µM; 360,000 tested, 0.036% active; in the data active = potentiation above about 30%
Target sequence (P21728 whole entry, looked up): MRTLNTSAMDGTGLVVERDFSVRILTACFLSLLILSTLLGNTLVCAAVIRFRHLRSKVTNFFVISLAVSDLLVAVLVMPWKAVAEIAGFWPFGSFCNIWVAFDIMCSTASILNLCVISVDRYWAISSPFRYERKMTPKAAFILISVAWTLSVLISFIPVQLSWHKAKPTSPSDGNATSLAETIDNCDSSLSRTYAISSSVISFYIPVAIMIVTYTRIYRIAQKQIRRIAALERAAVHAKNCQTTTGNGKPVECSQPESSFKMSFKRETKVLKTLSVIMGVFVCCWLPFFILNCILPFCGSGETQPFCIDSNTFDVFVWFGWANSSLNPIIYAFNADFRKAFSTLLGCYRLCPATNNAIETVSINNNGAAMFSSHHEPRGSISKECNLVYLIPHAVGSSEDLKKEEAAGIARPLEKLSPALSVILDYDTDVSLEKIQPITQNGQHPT
D1 antag – blocks dopamine activation of the human D1 receptor. activity change, negative = inhibition, % at 10 µM. 360,000 tested, 3.2% active. AID 504652. HEK293 TREx D1 cells, calcium flux, dopamine EC80; active compounds read low. P21728; in the data active = activity change below about -30%
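Inducible Hek293 Trex D1 cells (tetracycline, overnight, 30 C). Calcium dye 30–90 min RT. Antagonist mode: EC80 dopamine added after 180 s compound read.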
TRHR PAM – allosterically enhances the human TRH receptor | enhancement, % at 2 µM | P34981 | AID 493056 | 360,000 tested, 0.66% active | TRHR cells, fluo-8 calcium fluorescence, EC20 TRH enhancement; in the data active = enhancement above about 30%
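Enhancer read-out: after compound pinning and an initial kinetic agonist-mode read, an EC20 of TRH (10 nM final) was injected and fluo-8 calcium signal (Ex 480/Em 530) followed at 1 s/cycle for 100 cycles in TRHR-expressing cells.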
D1 agonist – human D1 receptor agonism; P21728; HEK293 T-REx D1 cells, calcium flux, agonist mode; activation, % at 2 µM; 360,000 tested, 1% active; AID 504660
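Agonism was scored from calcium flux recorded over 180 s (1 read/s) after pintool compound addition, following a 10-cycle baseline. Cells were inducible force-coupled HEK293 TREx D1, plated overnight at 30 C and loaded with no-wash calcium dye.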
TRHR ag – activates the human TRH receptor. P34981. TRHR cells, calcium flux fluo-8, FDSS agonist mode. activation, % at 2 µM. 360,000 tested, 0.18% active
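Agonist-mode FDSS calcium read (Ex 480/Em 530, 1 s cycles) in 1536-well TRHR cells with fluo-8 dye, after 10-cycle baseline and 23 nL compound addition; TRH at EC20 (10 nM final) added afterwards for the enhancer phase.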
Numbers stand for hits; i = inactive; nt = no result shown; ! = not active in a repeat. Cut-off read from the data, not from the text of the source, unless noted: active = activation above about 30%; inactive = the rest.

SMILES	GRP78 ERSR act	D1 potentiator	D1 antag	TRHR PAM	D1 agonist	TRHR ag
COc1ccc2oc(C(=O)c3ccccc3)c(N)c2c1	i	i	i	i	i	i
CCOC(=O)c1c(NC(=O)C2c3ccccc3Oc3ccccc32)sc(C)c1CC	i	i	i	i	i	i
COc1ccccc1NC(=O)c1cc(Br)ccc1Cl	i	i	-35	i	i	i
CCOC(=O)c1sc(NC(=O)Nc2ccc(Cl)cc2)nc1C	i	i	-44.0	i	i	i
CCOC(=O)C1CCN(c2ccc(C(N)=O)cc2[N+](=O)[O-])CC1	i	i	-33	i	i	i
CCc1ccccc1NC(=O)CSc1nc2ccccc2n1CC(=O)N(C)C	i	i	i	i	i	i
CCOC(=O)c1c(NC(C)=O)c2c3c(sc2n1Cc1nc(-c2cccc(Cl)c2)oc1C)CCCC3	nt	i	-37	i	i	i
O=c1[nH]c(SCc2ccccc2F)nc2ccccc12	i	i	i	i	i	i
CCOC(=O)c1ccc(NC(=O)Nc2ccc(Cl)cn2)cc1	i	i	-32.8	i	i	i
O=[N+]([O-])c1cccc(N=Cc2ccccc2)c1	i	nt	nt	nt	nt	nt
CCOC(=O)N1CCN(CC(O)COc2ccc(CC)cc2)CC1 (configuration not stated)	i	i	i	i	i	i
S=C(NCc1ccncc1)Nc1ccc(Br)cc1	i	i	i	i	i	i
Cc1ccc(C)c(-n2cc(CNCCCn3cccn3)c(-c3ccccc3)n2)c1	i	i	i	i	40.0	i
Cc1cccnc1NC(=S)Nc1ncccc1C	i	i	i	i	i	i
CCCCOc1ccc(CN(CCO)CCO)cc1[N+](=O)[O-]	i	i	i	i	i	i
Cn1c(=O)[nH]c(=O)c2c1nc1n2CCN1Cc1ccccc1	i	i	-61	i	i	i
Cc1ccc(S(=O)(=O)/N=C2/NC(=O)/C(=C/c3cc([N+](=O)[O-])ccc3O)S2)cc1	i	i	i	i	218	i
Cn1c(C(=O)NCc2ccc(Cl)cc2)cc2c(=O)n(C)c3ccccc3c21	i	i	i	i	i	i
COc1ccc2c(n1)Sc1nc3ccccc3nc1N2	i	i	i	i	262	90
O=C(Cn1c(SCc2ccccc2F)nc2cccnc21)Nc1ccc(F)c(Cl)c1	i	i	i	36.0	i	i
S=C(NCc1ccncc1)Nc1cc(Cl)cc(Cl)c1	i	i	-30.8	i	i	i
COCCNC(=O)C1CCN(S(=O)(=O)N2CCC3(CC2)OCCO3)CC1	i	i	i	i	i	i
Cn1nc(C(F)(F)F)c2cc(C(=O)Nc3ccc(F)cc3)sc21	i	i	i	i	i	i
COc1cccc(OCc2cc(C(=O)N3CCC(c4ccncc4)CC3)no2)c1	i	i	-36	i	i	i
O=C(CSc1nnc2sc3ccccc3n12)N1CCN(c2ccccc2)CC1	i	i	-59	i	i	i
SMILES	GRP78 ERSR act	D1 potentiator	D1 antag	TRHR PAM	D1 agonist	TRHR ag
COc1cccc(CNC(=O)Cn2c(=O)oc3cc(S(=O)(=O)N4CCC(C)CC4)ccc32)c1	i	i	i	i	i	i
OCCCCNCc1ccc(OCc2ccccc2Cl)cc1	i	nt	nt	nt	nt	nt
Cc1cccc(C)c1NC(=O)COC(=O)c1ccc2c(c1)OCO2	i	i	i	i	i	i
CN(C)CC/C=C1/c2ccccc2Sc2ccc(Cl)cc21	i	i	-95.9	i	i	i
BrC(=C\c1ccccc1)/C=N/N1CCN(c2ccccn2)CC1	i	i	-32	i	i	i
Cc1ccc(NC(=O)CNC(c2ccccc2)c2ccccc2)c(F)c1	i	i	i	i	i	i
CCCOc1ccc(-c2nonc2NC(=O)c2cc(OC)c(OC)c(OC)c2)cc1OCCC	i	i	i	i	38.1	i
C#CCNC(=O)C1=C[C@@H](c2ccc(Br)cc2)C[C@@H](OCc2ccc(CO)cc2)O1	i	i	-30.8	i	i	i
Cc1ccccc1C(=O)c1cccn1CC(=O)NC(C)CCc1ccccc1 (configuration not stated)	i	i	i	i	i	i
COc1ccc(N2CCN(c3csc4ccc(Cl)cc4c3=O)CC2)cc1	i	i	i	i	43	i
Cc1n[nH]c(C)c1S(=O)(=O)N1CCCC(C(=O)NCc2ccccc2Cl)C1 (configuration not stated)	i	i	i	i	i	i
O=c1c(-c2cccs2)nc2cnc(Nc3ccccc3)nc2n1C[C@H]1CCCO1	i	nt	nt	nt	nt	nt
C=CCNC(=O)c1onc(CSc2ccc(F)cc2)c1C(=O)O	i	i	-34	i	i	i
O=C1c2cccc3c(N4CCCCC4)ccc(c23)C(=O)N1c1ccccn1	i	i	i	i	154.0	156.5
Cc1cccc(C(=O)NC(NCCc2ccccc2)C(Cl)(Cl)Cl)c1 (configuration not stated)	i	i	-41	i	i	i
COc1ccc(CNC(=O)Cn2c(=O)oc3cc(S(=O)(=O)N4CCCC4)ccc32)cc1	i	i	-41!	i	i	i
CCc1cc2c(cc3c(=O)n(CC(=O)NC4CCCCC4)ncn32)s1	i	i	i	44	i	i
O=C(CCn1c(=O)c2cccn2c2ccc(F)cc21)NCc1cccc(F)c1	i	i	i	i	i	i
Fc1ccc(Br)cc1C1C=C(c2ccc(Br)s2)Nc2ncnn21 (configuration not stated)	i	i	i	i	i	i
Cc1ccc(S(=O)(=O)NC(=O)NCCCN2CCOCC2)cc1	i	i	-56	i	i	i
CCOc1cc(/C=C2\CCCc3c2nc2ccccc2c3C(=O)O)ccc1OC	i	i	i	i	411	151
CCO/N=C/C(=O)Nc1ccc(F)cc1F	i	i	-74.5	i	i	i
COc1ccc(C2C(C(=O)c3ccco3)=C(O)C(=O)N2c2nnc(C)s2)cc1 (configuration not stated)	i	i	i	i	i	i
CN1CCc2c(sc(NC(=O)CSc3ccccc3)c2-c2nc3ccccc3s2)C1	i	i	-54	i	400	115
COc1cc(NC(=O)COc2cc(O)c3c(c2)OC(C)(C)CC3=O)cc(OC)c1OC	i	i	i	i	i	i
CCCCNC(=O)COC(=O)c1cc(Br)ccc1Cl	i	i	-31	i	i	i
